An excerpt weighted towards active compounds, which were near 22% of everything screened.
CYP2C19 act – human CYP2C19 activators, primary screen, biochemical, luminescence; 96,000 tested, under 10 active; activation factor at 5 µM; recombinant CYP2C19, luciferin-H EGE luminescence; active compounds read high; 0 = fully inhibited enzyme, 1 = untreated enzyme; Cytochrome P450 2C19 (Homo sapiens), P33261;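 active means activation factor of at least 2 at 5 µM in the primary screen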;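 further: 0 = wells with 2.5 mM tranylcypromine and 1 = vehicle-only wells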
Target sequence (P33261 whole entry, looked up): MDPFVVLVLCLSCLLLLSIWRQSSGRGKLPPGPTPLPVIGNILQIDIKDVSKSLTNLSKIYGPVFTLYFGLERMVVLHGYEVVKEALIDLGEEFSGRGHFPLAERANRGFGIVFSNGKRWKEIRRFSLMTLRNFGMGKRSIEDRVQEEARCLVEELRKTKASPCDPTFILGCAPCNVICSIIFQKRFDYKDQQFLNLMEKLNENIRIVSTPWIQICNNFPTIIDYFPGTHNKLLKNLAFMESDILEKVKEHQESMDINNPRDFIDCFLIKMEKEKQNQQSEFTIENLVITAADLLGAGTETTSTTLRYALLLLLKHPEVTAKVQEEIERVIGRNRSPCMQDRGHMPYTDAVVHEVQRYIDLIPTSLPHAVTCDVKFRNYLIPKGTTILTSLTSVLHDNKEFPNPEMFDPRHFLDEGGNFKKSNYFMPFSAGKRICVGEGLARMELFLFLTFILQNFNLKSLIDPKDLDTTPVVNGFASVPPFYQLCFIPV
CYP2C9 inh – blockers of cytochrome P450 2C9 activity – biochemical, luminescence, ADME assay, primary screen. P11712. CYP2C9 Supersomes, luciferin-H conversion. inhibition, % at 5 µM. 96,000 compounds, 20% hits;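 active means blocking of liver enzyme CYP2C9 beyond about 50% at 5 µM, limit read from the data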
Measles CPE – compounds protecting cells from measles virus cytopathic effect, primary screen, measles RdRp inhibitor project, single point, MLSMR library, absorbance. protection (pct of control), % at 4 µM. Measles virus-infected cells, CPE protection. 140,000 compounds, 1.5% hits; in the data active means protection mostly above about 24%, no sharp cut-off; inactive means mostly below about 26%
CYP2C19 inh – blockers of cytochrome P450 2C19 activity – biochemical, luminescence, ADME assay, primary screen | P33261 | CYP2C19 Supersomes, luciferin-H EGE luminescence, 30 min | inhibition, % at 5 µM | 96,000 compounds, 21% hits;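 active means CYP2C19 inhibition above a set limit at 5 µM in the primary screen, cut at about 50% in these data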;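 further: plate controls were negative control wells for no effect and 2.5 mM tranylcypromine positive control for full effect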
CYP2C9 activ – human CYP2C9 activators, primary screen, biochemical, luminescence | Cytochrome P450 2C9 (Homo sapiens), P11712 | recombinant CYP2C9, luciferin-H conversion; active compounds read high; factor 1 = untreated enzyme, 0 = blocked | activation factor at 5 µM | 96,000 compounds, 1.4% hits | AID 1024, 2008;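 active means activation factor of 2 or more for CYP2C9 at a 5 µM dose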;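 further: 0 = sulfaphenazole-blocked wells and 1 = vehicle-only wells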
Starred values were filed as active, the others as inactive; / = no result given.

SMILES	CYP2C19 act	CYP2C9 inh	Measles CPE	CYP2C19 inh	CYP2C9 activ
CCSc1cc(N2CCCC2)nc(-c2ccccc2Cl)n1	/	/	4	/	/
CCCCn1c(SCC(=O)OCC)nnc1-c1ccoc1C	0.9	55*	3	11	0.4
CC1(c2cccc3ccccc23)NC(=O)N(CC(=O)NC2CCS(=O)(=O)C2)C1=O (stereo not drawn)	/	/	5	/	/
O=C(O)CSC1c2ccccc2C(=O)N1Cc1ccccc1 (stereo not drawn)	1.1	-16	8	-8	1.2
COc1ccc(C(=O)Nn2c(SCC(=O)NCC3CCCO3)nc3ccccc3c2=O)cc1 (stereo not drawn)	0.8	60*	7	19	0.4
COc1ccc(NC(=O)CCn2cccc2)cc1	0.5	3	2	51*	1
O=C(Nc1ccc(F)cc1)N1CCOCC1	1	7	22	1	0.9
O=C(NS(=O)(=O)c1ccc2c(c1)OCCO2)c1ccccc1	1.1	58*	8	-7	0.4
COc1ccccc1-n1c(=S)sc2c(=O)n(Cc3ccco3)c(SC)nc21	0.4	76*	21	64*	0.2
COc1ccc(C(=O)SC2=NCCS2)cc1OC	0.8	-109	22	25	2.1*
O=C(O)c1ccc(S(=O)(=O)N2CCCCCC2)cc1	1	7	14	-2	0.9
CCCc1ccccc1OCCNC(C)=O	0.7	9	13	26	0.9
CC(C)CC(COCc1cccc(Cl)c1)N1CCN(C(=O)c2ccc(C(F)(F)F)cc2)CCC1=O (stereo not drawn)	/	/	5	/	/
CCc1cccc2c(C(=O)CSc3nnc(-c4ccoc4C)n3C)c[nH]c12	0.3	53*	8	65*	0.5
O=C(c1ccco1)N1CCN(C(c2cccs2)c2nnnn2C2CCCCC2)CC1 (stereo not drawn)	0.5	68*	19	45	0.3
C=CCn1c(SCC(=O)c2cc(C)n(CCOC)c2C)nc2sc(C)c(C)c2c1=O	0.8	28	42*	22	0.7
CCC(NC(=O)/C(=C\c1ccc2c(c1)OCO2)NC(C)=O)C(=O)O (stereo not drawn)	/	/	28	/	/
CCCCCCNc1nc(NCc2ccco2)nc(OCC)n1	0.3	79*	3	71*	0.2
O=C(COc1ccccc1)NNC(=O)c1cccs1	/	/	2	/	/
Cc1ccc(N2C(=O)CSC23C(=O)Nc2ccccc23)cc1 (stereo not drawn)	0.2	42	4	79*	0.6
O=S(=O)(NCC1CCCO1)c1ccc(Br)s1 (stereo not drawn)	0.3	-15	8	71*	1.1
Cc1ccc(NC(=O)c2cccc(S(=O)(=O)N(C)c3ccccc3)c2)cc1S(=O)(=O)N1CCOCC1	/	/	22	/	/
COc1ccc(NS(=O)(=O)c2ccc(SC)cc2)c(OC)c1	0.1	-60	5	87*	1.6
CCCCC/C=C\C[C@H](O)/C=C/c1cccc(C[C@H](O)CCCCO)n1	/	/	5	/	/
O=C(Cn1nc(Cc2cccnc2)c2ccccc2c1=O)N1CCN(c2ccccn2)CC1	0.6	87*	0	42	0.1
SMILES	CYP2C19 act	CYP2C9 inh	Measles CPE	CYP2C19 inh	CYP2C9 activ
CCOc1ccc(NC(=S)Nc2cc(OC)c(Cl)cc2OC)cc1	/	/	11	/	/
CC(/C=C1\N=C(SCc2ccccc2Cl)SC1=O)=C\c1ccccc1	0.8	30	11	24	0.7
COc1cc(C=Nc2cccc([N+](=O)[O-])c2C)ccc1OC(C)=O	/	/	8	/	/
C=CCOC(=O)/C(=C/c1cccc2ccccc12)NC(=O)c1ccccc1	/	/	13	/	/
CN1CCN(c2nc(-c3ccccc3)c3cc(Cl)ccc3n2)CC1	1	14	3	2	0.9
COc1cccc(NC(=O)CN2C(=O)COc3ccc(Cl)cc32)c1	0.1	78*	29	92*	0.2
CCOC(=O)c1ccc(NC(=O)CCc2nc(-c3cccc(C)c3)no2)cc1	1	52*	11	0	0.5
Cc1cc(=O)oc2cc(OC(=O)CCN3C(=O)c4ccccc4C3=O)ccc12	0.9	11	6	11	0.9
COC(=O)c1cccc(NC(=O)Cn2cnc3ccccc3c2=O)c1	0.3	98*	19	75*	0
c1coc(CNc2c3c(nc4ncnn24)CCC3)c1	1.1	88*	12	-7	0.1
Clc1ccccc1CSc1ncn(-c2ccccc2)n1	/	/	26	/	/
CCn1c(SCC(=O)c2ccc(OC)cc2)nnc1C(C)NC(=O)c1ccc(OC)cc1 (stereo not drawn)	0.7	17	11	28	0.8
CCOC(=O)c1[nH]c2c(c1C)C(=O)CC(c1ccco1)C2 (stereo not drawn)	0.8	60*	1	19	0.4
Cc1ccc(C(=O)CCNc2ccc(Cl)cc2)o1	0.1	37	4	92*	0.6
O=C(CSCc1ccc(Cl)cc1)NN=C1CCCC1	/	/	3	/	/
CC12CNCC(C)(CN(C(c3ccccc3)c3ccccc3)C1)C2	/	/	6	/	/
CCCSc1nnc(CSc2nc3ccccc3s2)n1-c1ccccc1	0.4	70*	15	55*	0.3
CC(Oc1ccc2oc(-c3ccccc3)c(C(=O)O)c2c1)C(=O)O (stereo not drawn)	1.2	-15	1	-20	1.1
COc1ccc(N2C(=O)c3ccc(NC(C)=O)cc3C2=O)cc1	0.9	55*	/	12	0.4
Cc1cccc(-n2c(C)cc(/C=N/NC(=O)c3ccc(CN4CCOCC4)cc3)c2C)c1	0.6	77*	7	40	0.2
COc1ccc(CNC(=O)Nc2cccc(C)c2)cc1	0.7	4	1	35	1
O=S(Cc1ccc(Cl)cc1)CC(O)COc1ccc(Cl)cc1 (stereo not drawn)	0.7	22	17	27	0.8
COc1ccc(OC)c(C(=O)CSc2nccc(-c3ccc(Br)cc3)n2)c1	0.9	79*	24	11	0.2
CC(C)Cn1c(CNC(=O)c2ccccc2)nc2ccccc21	0.3	27	4	72*	0.7
O=C(/C=C\c1ccc2c(c1)OCO2)NC1(C(=O)Nc2ccc3c(c2)OCO3)CCCCC1	/	/	13	/	/
SMILES	CYP2C19 act	CYP2C9 inh	Measles CPE	CYP2C19 inh	CYP2C9 activ
COc1ccc(Sc2ccccc2CN(C)C)cc1OC	0.4	26	14	57*	0.7
Cc1cc(NC(=O)c2ccc(Cl)cc2)c(C(C)C)cc1O	0.5	-78	6	51*	1.8
Cc1ccc(CO/N=C\Cc2snc(Sc3ncc(C(F)(F)F)cc3Cl)c2C#N)cc1	0.5	-19	15	52*	1.2
COc1ccc(S(=O)(=O)Nc2cccc(N(C)S(C)(=O)=O)c2)cc1C	/	/	8	/	/
CCN(CC)c1nc(N)c2c(N)n(-c3ccccc3C)c(=S)c(C#N)c2c1C#N	0.9	22	29	10	0.8
O=C(CCCCCN1C(=O)c2ccccc2C1=O)Nc1nccs1	0.9	56*	8	6	0.4
